Assay results reported in PubChem BioAssay (NCI).
Where “and” joins values, the source holds several entries; their conditions need not be identical. Identical values can stand only once. About 83,000 compounds went through this panel and 20% of them were active in at least one assay; those are over-represented in the sample as a whole.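 Results are percent growth after 48 hours of single-concentration exposure. 100 means growth as in untreated cells, lower positive values show inhibition; negative values down to -100 show cell death.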 Calls of active or inactive are those of the source. The calls were made as follows: active = growth percent below 10; inactive = the rest.

Legend:
Experiment in all cases: NCI-60 one-dose screen, 48 h (100 = growth as untreated, 0 = no growth, -100 = all killed)
Details in all cases: 10 µM unless noted
[1] = test system: NCI-H23 lung
[2] = test system: NCI-H226 lung
[3] = test system: NCI-H322M lung
[4] = test system: HOP-62 NSCLC
[5] = test system: NCI-H460 lung
[6] = test system: HOP-92 NSCLC
[7] = test system: NCI-H522 lung
[8] = test system: A549/ATCC NSCLC
[9] = test system: 786-0 renal
[10] = test system: COLO 205 colon
[11] = test system: DU-145 prostate
[12] = test system: K-562 leukemia
[13] = test system: MALME-3M melanoma
[14] = test system: MDA-MB-231 breast
[15] = test system: RXF 393 renal
[16] = test system: SF-268 CNS
[17] = test system: SF-295 CNS
[18] = test system: SF-539 CNS
[19] = test system: UACC-257 melanoma
[20] = test system: M14 melanoma

Question: How did the growth [1] turn out when `O=C1OC2(c3ccccc31)c1ccc(O)c(O)c1Oc1c2ccc(O)c1O` was run?
Answer: 105% (inactive) and 102% (inactive)

Question: And the growth [2]?
Answer: 90.5% (inactive) and 121% (inactive)

Question: And the growth [3]?
Answer: 109% (inactive) and 130% (inactive)

Question: And the growth [4]?
Answer: 114% (inactive) and 101% (inactive)

Question: What about the growth [5] of the same compound?
Answer: 114% (inactive) and 109% (inactive)

Question: And the growth [6]?
Answer: 61.9% (inactive) and 120% (inactive)

Question: What about the growth [7] of the same compound?
Answer: 89.8% (inactive) and 84.1% (inactive)

Question: What about the growth [8] of the same compound?
Answer: 105% (inactive)

Question: What about the growth [9] of the same compound?
Answer: 109% (inactive) and 117% (inactive)

Question: And the growth [10]?
Answer: 115% (inactive) and 117% (inactive)

Question: What about the growth [11] of the same compound?
Answer: 116% (inactive) and 119% (inactive)

Question: What about the growth [12] of the same compound?
Answer: 115% (inactive) and 92.6% (inactive)

Question: What about the growth [13] of the same compound?
Answer: 126% (inactive) and 114% (inactive)

Question: What about the growth [14] of the same compound?
Answer: 110% (inactive) and 108% (inactive)

Question: And the growth [15]?
Answer: 102% (inactive) and 120% (inactive)

Question: And the growth [16]?
Answer: 108% (inactive) and 114% (inactive)

Question: What about the growth [17] of the same compound?
Answer: 110% (inactive) and 130% (inactive)

Question: What about the growth [18] of the same compound?
Answer: 108% (inactive) and 125% (inactive)

Question: What about the growth [19] of the same compound?
Answer: 106% (inactive)

Question: And the growth [20]?
Answer: 113% (inactive)

Question: `Oc1ccccc1C=NCC1CCC(CN=Cc2ccccc2O)CC1` (stereo not given) was tested. Which growth [1] did it give?
Answer: 78.9% (inactive)

Question: And the growth [2]?
Answer: 101% (inactive)

Question: And the growth [3]?
Answer: 80.3% (inactive)

Question: What about the growth [4] of the same compound?
Answer: 94.5% (inactive)

Question: And the growth [5]?
Answer: 41.7% (inactive)

Question: And the growth [6]?
Answer: 104% (inactive)

Question: What about the growth [7] of the same compound?
Answer: 57.7% (inactive)

Question: What about the growth [8] of the same compound?
Answer: 92.2% (inactive)

Question: What about the growth [9] of the same compound?
Answer: 108% (inactive)

Question: And the growth [10]?
Answer: 97.3% (inactive)

Question: What about the growth [11] of the same compound?
Answer: 3.17% (active)

Question: And the growth [12]?
Answer: 99.4% (inactive)

Question: What about the growth [13] of the same compound?
Answer: 113% (inactive)

Question: And the growth [14]?
Answer: 101% (inactive)

Question: And the growth [15]?
Answer: 76.4% (inactive)

Question: And the growth [16]?
Answer: 93.9% (inactive)

Question: And the growth [17]?
Answer: 71.6% (inactive)

Question: And the growth [18]?
Answer: 100% (inactive)

Question: And the growth [19]?
Answer: 102% (inactive)

Question: And the growth [20]?
Answer: 98.8% (inactive)

Question: With `CC(=O)c1ccc2c(c1)N(CCCN1CCN(CCO)CC1)c1ccccc1S2` as the compound, how does the growth [1] read?
Answer: 98.1% (inactive) and 55.9% (inactive)

Question: What about the growth [2] of the same compound?
Answer: 84.5% (inactive) and 68.2% (inactive)

Question: What about the growth [3] of the same compound?
Answer: 98.8% (inactive) and 46.9% (inactive)

Question: What about the growth [4] of the same compound?
Answer: 90.7% (inactive) and 43.1% (inactive)

Question: What about the growth [5] of the same compound?
Answer: 101% (inactive) and -11.3% (active)

Question: And the growth [6]?
Answer: -3.7% (active)

Question: What about the growth [7] of the same compound?
Answer: 67.3% (inactive) and 35.3% (inactive)

Question: And the growth [8]?
Answer: 45.5% (inactive)

Question: And the growth [9]?
Answer: 85.9% (inactive) and -18.4% (active)

Question: And the growth [10]?
Answer: 134% (inactive) and -82.8% (active)

Question: And the growth [11]?
Answer: 104% (inactive) and 53.3% (inactive)

Question: What about the growth [12] of the same compound?
Answer: 95.3% (inactive) and -16.7% (active)

Question: And the growth [13]?
Answer: 86.5% (inactive) and -80% (active)

Question: And the growth [14]?
Answer: 91% (inactive) and -12.3% (active)

Question: What about the growth [15] of the same compound?
Answer: 32.6% (inactive) and -8.21% (active)

Question: What about the growth [16] of the same compound?
Answer: 98.3% (inactive) and 37.5% (inactive)

Question: What about the growth [17] of the same compound?
Answer: 100% (inactive) and -53% (active)

Question: And the growth [18]?
Answer: 89% (inactive) and 14.7% (inactive)

Question: And the growth [19]?
Answer: 30.4% (inactive) and -66.5% (active)

Question: What about the growth [20] of the same compound?
Answer: 94.8% (inactive) and -87.4% (active)

Question: What does the source list for `COc1ccc(CCN(C)CCCC(C#N)(c2ccc(OC)c(OC)c2)C(C)C)cc1OC` (stereo not given)?
Answer: growth [1]: 86.9% (inactive) and 106% (inactive) and 86.1% (inactive); growth [2]: 113% (inactive) and 102% (inactive) and 101% (inactive); growth [3]: 96.4% (inactive) and 91.3% (inactive); growth [4]: 90.8% (inactive) and 86.4% (inactive); growth [5]: 95.5% (inactive) and 111% (inactive) and 102% (inactive); growth [6]: 81.2% (inactive); growth [7]: 98.8% (inactive) and 91.6% (inactive); growth [8]: 87.5% (inactive) and 104% (inactive) and 101% (inactive); growth [9]: 93.7% (inactive) and 88.8% (inactive) and 107% (inactive); growth [10]: 100% (inactive) and 109% (inactive) and 101% (inactive); growth [11]: 103% (inactive) and 96.6% (inactive); growth [12]: 72.5% (inactive) and 95.2% (inactive); growth [13]: 93.8% (inactive) and 102% (inactive) and 89.6% (inactive); growth [14]: 85.2% (inactive) and 95.4% (inactive) and 99.3% (inactive); growth [15]: 103% (inactive) and 96.2% (inactive) and 96.3% (inactive); growth [16]: 97.4% (inactive) and 103% (inactive) and 96.2% (inactive); growth [17]: 74.7% (inactive) and 67.2% (inactive) and 100% (inactive); growth [18]: 107% (inactive) and 87.8% (inactive) and 110% (inactive); growth [19]: 91.8% (inactive) and 96.1% (inactive) and 89.5% (inactive); growth [20]: 102% (inactive) and 86.1% (inactive) and 94.2% (inactive)

Question: Which results are given for `O=[N+]([O-])c1ccc(N/N=C\c2cc(Br)ccc2O)nc1`?
Answer: growth [1]: 20.7% (inactive) and 14.2% (inactive); growth [2]: 91.4% (inactive) and 55.4% (inactive); growth [3]: 24.2% (inactive) and 8.6% (active); growth [4]: 12.2% (inactive) and 34.9% (inactive); growth [5]: 2.22% (active) and 0.392% (active); growth [6]: 37.9% (inactive); growth [7]: 6.57% (active) and 7.63% (active); growth [8]: 21.4% (inactive); growth [9]: 25.6% (inactive) and 35% (inactive); growth [10]: 22.9% (inactive) and 43.4% (inactive); growth [11]: 31.8% (inactive) and 24.4% (inactive); growth [12]: 20.6% (inactive) and -3.71% (active); growth [13]: 16.6% (inactive); growth [14]: 11% (inactive) and 24.3% (inactive); growth [15]: 44.2% (inactive) and 48.2% (inactive); growth [16]: 22.3% (inactive) and 19.7% (inactive); growth [17]: 6.95% (active) and 7.63% (active); growth [18]: 8.15% (active) and 9.56% (active); growth [19]: 9.18% (active) and -3.76% (active); growth [20]: 2.25% (active) and 13.7% (inactive)

Question: Which results are given for `CCN(CC)C(=S)SSC(=S)N(CC)CC`?
Answer: growth [1]: 91% (inactive) and 111% (inactive); growth [2]: 86.5% (inactive) and 104% (inactive); growth [3]: 84.8% (inactive) and 102% (inactive); growth [4]: 82.1% (inactive) and 88.7% (inactive); growth [5]: 62.4% (inactive) and 111% (inactive); growth [6]: 90.4% (inactive) and 110% (inactive); growth [7]: 58.1% (inactive) and 88.8% (inactive); growth [8]: 85.5% (inactive); growth [9]: 91.2% (inactive) and 91.7% (inactive); growth [10]: 82.9% (inactive) and 106% (inactive); growth [11]: 83.4% (inactive) and 109% (inactive); growth [12]: 54.6% (inactive) and 80.5% (inactive); growth [13]: 61.2% (inactive) and 113% (inactive); growth [14]: 81.6% (inactive) and 102% (inactive); growth [15]: 105% (inactive) and 131% (inactive); growth [16]: 88.1% (inactive) and 95.7% (inactive); growth [17]: 78.5% (inactive) and 103% (inactive); growth [18]: 91.5% (inactive) and 92.8% (inactive); growth [19]: 69.7% (inactive) and 69.5% (inactive); growth [20]: 66.8% (inactive) and 92.4% (inactive)

Question: For `Oc1ccccc1/C=N\NC(=S)N/N=C/c1ccccc1O`, which growth [1] is on record?
Answer: 62.6% (inactive) and 58.7% (inactive)

Question: And the growth [2]?
Answer: 68.1% (inactive) and 43.4% (inactive)

Question: What about the growth [3] of the same compound?
Answer: 24.8% (inactive) and 29.7% (inactive)

Question: And the growth [4]?
Answer: 48.9% (inactive) and 71.5% (inactive)

Question: What about the growth [5] of the same compound?
Answer: 19.5% (inactive) and 12.5% (inactive)

Question: And the growth [6]?
Answer: 45.9% (inactive) and 62.4% (inactive)

Question: And the growth [7]?
Answer: 31% (inactive) and 2.87% (active)

Question: And the growth [8]?
Answer: 32.4% (inactive)

Question: What about the growth [9] of the same compound?
Answer: 29% (inactive) and 27.1% (inactive)

Question: What about the growth [10] of the same compound?
Answer: 65.6% (inactive) and 48.7% (inactive)

Question: And the growth [11]?
Answer: 55% (inactive) and 44.6% (inactive)

Question: What about the growth [12] of the same compound?
Answer: 26% (inactive)

Question: What about the growth [13] of the same compound?
Answer: 39.6% (inactive) and 42.9% (inactive)

Question: What about the growth [14] of the same compound?
Answer: 55% (inactive) and 44.2% (inactive)

Question: What about the growth [15] of the same compound?
Answer: 80.7% (inactive) and 63.9% (inactive)

Question: And the growth [16]?
Answer: 50% (inactive) and 37% (inactive)

Question: What about the growth [17] of the same compound?
Answer: 22.4% (inactive) and 30.6% (inactive)

Question: And the growth [18]?
Answer: 45.4% (inactive) and 23.2% (inactive)

Question: And the growth [19]?
Answer: 40.3% (inactive) and 34.2% (inactive)

Question: What about the growth [20] of the same compound?
Answer: 24.4% (inactive) and 24.5% (inactive)
